Results on 52 compounds are retold here after ChEMBL document CHEMBL4303122, “Identification of potential treatments for COVID-19 through artificial intelligence-enabled phenomic analysis of human cells infected with SARS-CoV-2” (2020).

Whole data set: some 1,600 compounds, median “Hit score” near 0.13, cut for the highest 2% near 0.46. The entries come from a sample that favours the highest values as a whole. *1 amine or outer side, *2 acyl side, *3 side chain or, on linkers, in order; H or OH if unused. Where a SMILES comes first, the peptide text is derived from it. Bridges are numbered along the chain shown (N, C = ends). [ ]: non-standard residue; d: D form. The star is where a group is joined. pTerphenylCO(4''-OnC5H11) = CCCCCOc1ccc(-c2ccc(-c3ccc(C(=O)*)cc3)cc2)cc1; Orn(4R-OH,5R-OH) = O=C([C@H](C[C@@H](O)[C@@H](O)N[*:3])N[*:1])[*:2]; hTyr(3S-OH,4S-OH) = N[C@H](C(=O)O)[C@H](O)[C@@H](O)c1ccc(O)cc1; Pro(3S-OH,4S-Me) = C[C@H]1CN[C@H](C(=O)O)[C@H]1O; Hyp = O=C(O)[C@@H]1C[C@@H](O)CN1

For the assay, the system named is SARS-CoV-2. Put plainly: Antiviral activity against SARS-CoV-2 (USA-WA1/2020 strain) measured by imaging in HRCE cells at MOI 0.4 after 96 hrs (reported as hit score from 0-1 for on-disease vs off-disease activity: scores >0.6 considered hits). It counts as functional, Homo sapiens.
`C=CC(=O)Nc1cccc(Oc2nc(Nc3ccc(N4CCN(C)CC4)cc3)nc3ccsc23)c1` [OLMUTINIB] displayed a Hit score of 0.2407. `NC(=O)[C@@H]1CC[C@@H]2CN1C(=O)N2OS(=O)(=O)[O-].[Na+]` [AVIBACTAM SODIUM] had a Hit score of 0.2969. The figure for `Cc1ccc(C(=O)Nc2ccc(CN3CCN(C)CC3)c(C(F)(F)F)c2)cc1C#Cc1cnc2cccnn12` [PONATINIB] is 0.5086. In the case of `OC(CCN1CCCCC1)(c1ccccc1)c1ccccc1` [PRIDINOL] it was 0.1349.

With `C=CCOc1ccccc1OCC(O)CNC(C)C` (configuration not stated) [OXPRENOLOL], the Hit score is reported as 0.08363. As for `CO/N=C(\C(=O)N[C@@H]1C(=O)N2C(C(=O)[O-])=C(C[n+]3cccc4c3CCC4)CS[C@H]12)c1csc(N)n1` [CEFPIROME], the Hit score was determined as 0.1204. The compound `C[C@H]1c2cccc(O)c2C(=O)C2=C(O)[C@]3(O)C(=O)C(C(N)=O)=C(O)[C@@H](N(C)C)[C@@H]3[C@@H](O)[C@@H]21.O` [DOXYCYCLINE] came in with a Hit score of -0.02175. The compound `C[N+]1(CC2CC2)[C@@H]2C[C@@H](OC(=O)[C@H](CO)c3ccccc3)C[C@H]1[C@@H]1O[C@@H]12` (stereo partly drawn) [CIMETROPIUM] gave a Hit score of 0.08586. Regarding `CC(C)OC(=O)CCC/C=C\C[C@@H]1[C@@H](/C=C/C(F)(F)COc2ccccc2)[C@H](O)C[C@@H]1O` [TAFLUPROST], the Hit score worked out at 0.14. Consider `CO[C@@]1(NC(=O)C2SC(=C(C(N)=O)C(=O)O)S2)C(=O)N2C(C(=O)O)=C(CSc3nnnn3C)CS[C@@H]21` (some centres not stated) [CEFOTETAN], for which the Hit score is reported as 0.1396. The figure for `COc1ccc(CCNCC(O)COc2cccc(C)c2)cc1OC` (configuration not stated) [BEVANTOLOL] is 0.3675; for `CCCCCOc1ccc(-c2ccc(-c3ccc(C(=O)N[C@H]4C[C@@H](O)[C@@H](O)NC(=O)[C@@H]5[C@@H](O)[C@@H](C)CN5C(=O)[C@H]([C@@H](C)O)NC(=O)[C@H]([C@H](O)[C@@H](O)c5ccc(O)cc5)NC(=O)[C@@H]5C[C@@H](O)CN5C(=O)[C@H]([C@@H](C)O)NC4=O)cc3)cc2)cc1` [ANIDULAFUNGIN] ({pTerphenylCO(4''-OnC5H11)}-[Orn(4R-OH,5R-OH)]T[Hyp][hTyr(3S-OH,4S-OH)]T[Pro(3S-OH,4S-Me)]; lactam 1-C) it is 0.1907. In the case of `CC(=O)[C@@]1(O)CC[C@H]2[C@@H]3CCC4=CC(=O)CCC4=C3[C@@H](c3ccc(N(C)C)cc3)C[C@@]21C` [ULIPRISTAL] it was 0.1448; in that of `CC(C)(O)CNc1nc(Nc2ccnc(C(F)(F)F)c2)nc(-c2cccc(C(F)(F)F)n2)n1` [ENASIDENIB], 0.1439; in that of `Cc1ccc(NC(=O)c2ccc(CN3CCN(C)CC3)cc2)cc1Nc1nccc(-c2cccnc2)n1` [IMATINIB], 0.06765.

Turning to `Cc1cc(S(=O)(=O)[O-])c2c(C)ccc(C(C)C)cc1-2.[Na+]` [SODIUM GUALENATE], the Hit score is listed as 0.2044. Regarding `Cc1ccc(/C=C2\CNC/C(=C\c3ccc(C)cc3)C2=O)cc1.Cl`, the Hit score is 0.05741. `CCOC(=O)CSCCC1NC(C(=O)O)CS1` (configuration not stated) [LETOSTEINE] had a Hit score of 0.08225. On to `C[C@H](CCC(=O)O)[C@H]1CC[C@H]2[C@@H]3[C@H](O)C[C@@H]4C[C@H](O)CC[C@]4(C)[C@H]3C[C@H](O)[C@]12C` [CHOLIC ACID], for which the Hit score is on record as 0.1604.

`CC(C)OC(=O)[C@H](C)N[P@@](=O)(OC[C@H]1O[C@@H](n2ccc(=O)[nH]c2=O)[C@](C)(F)[C@@H]1O)Oc1ccccc1` gave a Hit score of 0.2594. Regarding `C[C@@H]1CCO[C@H]2Cn3cc(C(=O)NCc4ccc(F)cc4F)c(=O)c(O)c3C(=O)N12` [DOLUTEGRAVIR], the Hit score came out at -0.02185. In the case of `COc1ccc(C(=O)N2CCN(c3ccc4c(c3)CCC(=O)N4)CC2)cc1OC` [VESNARINONE] it was 0.09463; in that of `COC(=O)c1ccc2c(c1)NC(=O)/C2=C(\Nc1ccc(N(C)C(=O)CN2CCN(C)CC2)cc1)c1ccccc1` [NINTEDANIB], 0.1859. In the case of `COc1cccc(Nc2c(C(N)=O)cnc3c(C)cc(S(=O)(=O)c4cccc(C(=O)N(C)C)c4)cc23)c1` [GSK-256066] it was -0.006373; in that of `CC(=O)c1c(C)c2cnc(Nc3ccc(N4CCNCC4)cn3)nc2n(C2CCCC2)c1=O` [PALBOCICLIB], 0.007482; in that of `CC(C)OC(=O)CCC/C=C\C[C@@H]1[C@@H](CC[C@@H](O)CCc2ccccc2)[C@H](O)C[C@@H]1O` [LATANOPROST], 0.04489. The figure for `CC(C)(C)NCC(O)COc1cccc2c1CCC(=O)N2` (configuration not stated) [CARTEOLOL] is 0.1646; for `CC(CCC(=O)O)[C@H]1CCC2C3C[C@H](O)[C@@H]4C[C@H](O)CC[C@]4(C)C3CC[C@@]21C` (some centres not stated) it is 0.1858; for `COc1ccccc1OCC(O)CO` (configuration not stated) [GUAIFENESIN] it is 0.2008. Turning to `CC(=O)O[C@H]1C[C@@H]2CC[C@@H]3[C@H](CC[C@@]4(C)[C@H]3C[C@H]([N+]3(C)CCCCC3)[C@@H]4OC(C)=O)[C@@]2(C)C[C@@H]1[N+]1(C)CCCCC1` [PANCURONIUM], the Hit score was 0.09762. The figure for `CC[C@]1(O)C[C@@H]2CN(CCc3c([nH]c4ccccc34)[C@@](C(=O)OC)(c3cc4c(cc3OC)N(C)[C@H]3[C@@](O)(C(=O)OC)[C@H](OC(C)=O)[C@]5(CC)C=CCN6CC[C@]43[C@@H]65)C2)C1` [VINBLASTINE] is 0.2235; for `Cc1nccn1CCC(C(N)=O)(c1ccccc1)c1ccccc1` [IMIDAFENACIN] it is 0.008612. The figure for `Cc1ccccc1C(=O)Nc1ccc(C(=O)N2CCCC(N(C)C)c3ccccc32)cc1` (stereo not drawn) [MOZAVAPTAN] is 0.1836; for `CC(C)(C)NCC(O)COc1cc(Cl)ccc1Cl` (configuration not stated) [CLORANOLOL] it is 0.4962; for `C[C@H](/C=C/[C@H](C)C(C)(C)O)[C@H]1CC[C@H]2/C(=C/C=C3C[C@@H](O)C[C@H](O)C3)CCC[C@]12C` [PARICALCITOL] it is 0.5764. In the case of `C=C1CC[C@H](O)C/C1=C/C=C1\CCC[C@]2(C)[C@@H]([C@H](C)CC[C@@H](O)C(C)(C)O)CC[C@@H]12` [SECALCIFEROL] it was 0.3632; in that of `C=C1CC[C@H](O)C/C1=C/C=C1\CCC[C@]2(C)[C@@H]([C@H](C)CCCC(C)(C)O)CC[C@@H]12` [CALCIFEDIOL ANHYDROUS], 0.4579; in that of `CO[C@H]1C[C@@H]2CC[C@@H](C)[C@@](O)(O2)C(=O)C(=O)N2CCCC[C@H]2C(=O)O[C@H]([C@H](C)C[C@@H]2CC[C@@H](OCCO)[C@H](OC)C2)CC(=O)[C@H](C)/C=C(\C)[C@@H](O)[C@@H](OC)C(=O)[C@H](C)C[C@H](C)/C=C/C=C/C=C/1C` [EVEROLIMUS], 0.4984.

`C[C@H](O)[C@H](O)[C@H]1CNc2nc(N)[nH]c(=O)c2N1` [SAPROPTERIN] yielded a Hit score of 0.04545. In the case of `CC(C)NCC(O)COc1cccc2[nH]c3ccccc3c12` (configuration not stated) [CARAZOLOL] it was 0.4815; in that of `Cc1nc2ccccc2n1Cc1ccc(Cl)cc1` [CHLORMIDAZOLE], -0.04269; in that of `CO[C@@]1(NC(=O)CSC[C@@H](N)C(=O)O)C(=O)N2C(C(=O)O)=C(CSc3nnnn3C)CS[C@@H]21` [CEFMINOX], 0.1316.

As to `Nc1nc(=O)c2c([nH]1)NC[C@H](CNc1ccc(C(=O)N[C@@H](CCC(=O)O)C(=O)O)cc1)N2C=O` [LEVOLEUCOVORIN], the Hit score came to 0.1157. As for `CCCCc1cc2ccccc2c(OCCN(C)C)n1` [DIMETHISOQUIN], the Hit score is reported as 0.1395.

As to `Nc1ncnc2c1ncn2[C@@H]1O[C@H](CO)[C@@H](O)[C@@H]1O` [VIDARABINE], the Hit score is listed as -0.02251. In the case of `CN(C)C(=O)c1cc2cnc(Nc3ccc(N4CCNCC4)cn3)nc2n1C1CCCC1` [RIBOCICLIB] it was 0.1227. In the case of `CC(SC(=O)c1cccs1)C(=O)NCC(=O)O` (configuration not stated) [STEPRONIN] it was 0.2404.

Consider `CC(COc1ccccc1Cc1ccccc1)N1CCCCC1` (stereo not drawn) [BENPROPERINE], for which the Hit score was found to be 0.02777. The figure for `CCC(CC)COC(=O)[C@H](C)N[P@](=O)(OC[C@H]1O[C@@](C#N)(c2ccc3c(N)ncnn23)[C@H](O)[C@@H]1O)Oc1ccccc1` is 0.9631; for `CCCOC(C(=O)OC1CCN(C)CC1)(c1ccccc1)c1ccccc1.Cl` it is 0.3138; for `C=CCN1CC[C@]23c4c5ccc(O)c4O[C@H]2[C@@H](OCCOCCOCCOCCOCCOCCOCCOC)CC[C@@]3(O)[C@H]1C5` [NALOXEGOL] it is 0.106. Consider `N=C(N)c1ccc(/C=C/c2ccc(C(=N)N)cc2O)cc1` [HYDROXYSTILBAMIDINE], for which the Hit score is on record as 0.4886.
